M1 ag: human M1 muscarinic receptor agonism; 360,000 compounds, 0.33% hits; activation, % at 3 µM; CHO-K1 hM1, Fluo-8 calcium fluorescence, agonist mode; 0% DMSO, 100% acetylcholine EC100; P11229; AID 588814;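 active = activation above the run's mean compound activation plus 3 SD, cut at about 16% in these data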;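 also: peak over basal fluorescence ratio within a 140 s kinetic read after compound addition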
Target sequence (P11229 whole entry, looked up): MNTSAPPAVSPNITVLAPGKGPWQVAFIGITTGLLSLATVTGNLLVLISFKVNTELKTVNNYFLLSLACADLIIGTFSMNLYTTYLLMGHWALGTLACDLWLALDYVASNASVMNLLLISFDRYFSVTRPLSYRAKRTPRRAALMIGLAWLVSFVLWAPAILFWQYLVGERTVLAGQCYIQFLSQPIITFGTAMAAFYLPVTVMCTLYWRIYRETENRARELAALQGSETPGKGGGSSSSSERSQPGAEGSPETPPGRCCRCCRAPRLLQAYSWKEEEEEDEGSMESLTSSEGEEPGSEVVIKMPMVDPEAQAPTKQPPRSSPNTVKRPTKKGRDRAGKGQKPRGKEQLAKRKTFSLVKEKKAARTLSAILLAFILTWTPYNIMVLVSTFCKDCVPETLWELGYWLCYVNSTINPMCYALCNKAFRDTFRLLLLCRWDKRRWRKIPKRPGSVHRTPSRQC
CHRM1 PAM: human CHRM1 positive allosteric modulation. P11229. CHO-K1 hM1, Fluo-8 calcium fluorescence, ACh EC20; 0% = ACh EC20, 100% = maximal ACh. activation, % at 3 µM. 360,000 compounds, 0.088% hits. AID 588819; in the data active = activation above about 19%, passing the limit was not always enough
M1 ag parental: M1 agonist counterscreen hit in parental CHO-K1 cells; activation, % at 3 µM; 360,000 compounds, 0.48% hits; Fluo-8 calcium fluorescence; scaled to maximal ATP response, vehicle zero; in the data active = activation above about 15%;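 also: untransfected CHO-K1 host cells lacking M1 receptor as counterscreen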
CHO-K1 Ca antag: counter-screen for M1 antagonists: effect in parental CHO-K1 cells; AID 602250; 360,000 compounds, 0.6% hits; ATP-induced calcium, Fluo-8 fluorescence; inhibition, % at 3 µM;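 active = inhibition above a per-plate cutoff, the plate's mean sample inhibition plus 3 SD, cut at about 24% in these data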;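 also: 0% = DMSO plus EC80 ATP and 100% = DMSO alone without ATP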
M1 PAM parental: M1 PAM counterscreen hit in parental CHO-K1 cells | 360,000 compounds, 0.02% hits | activation, % at 3 µM | ATP EC20, Fluo-8 calcium fluorescence; 0% at ATP EC20, 100% at ATP max;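 active = activation above the run cutoff, the mean activation of all test compounds plus 3 SD, cut at about 40% in these data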;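 also: peak over basal fluorescence ratio in a 140 s read after ATP addition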
CHRM1 antagonist: antagonists of human M1 muscarinic receptor. P11229. CHO-K1 hM1, Fluo-8 calcium fluorescence, ACh EC80 antagonist. inhibition, % at 3 µM. 360,000 compounds, 1.3% hits. AID 588852;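 active = percent inhibition above its own plate's cutoff, namely the mean of that plate's compound wells plus 3 SD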;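 also: peak over basal fluorescence ratio during 140 s after agonist addition; 0% = ACh EC80 plus DMSO and 100% = DMSO alone without agonist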
* hit, by the source's call; x = not tested or not shown. This is a sample that favours compounds with a hit; in the whole collection about 2.3% have one here.

SMILES | M1 ag | CHRM1 PAM | M1 ag parental | CHO-K1 Ca antag | M1 PAM parental | CHRM1 antagonist
CCC1Oc2ccccc2N(CC(=O)NCCCN2CCOCC2)C1=O (configuration not stated) | -4 | 8 | -1 | 27* | -1 | -2
COc1ccc(C(C)(C)C)cc1NS(=O)(=O)c1cccc2cccnc12 | 0 | 32* | 1 | -11 | 11 | -7
Cc1ccc(N=C2SC(C(=O)NCCc3ccccc3)CC(=O)N2C)cc1C (configuration not stated) | -7 | -17 | 2 | -9 | 17 | 14
COc1ccccc1C(=O)C1CCCN(Cc2cccc(OCCO)c2)C1 (configuration not stated) | -8 | -8 | 0 | 14 | -4 | -3
C(#CCN1CCOCC1)COCCCOC(c1ccccc1)c1ccccc1 | -10 | -4 | 0 | -36 | -9 | -3
COc1ccc(-n2c(-c3cccc(OC)c3)nc(=S)c3c2CCCC3)cc1 | -15 | -35 | 1 | -11 | 9 | 60*
CN(C)c1ccc(CC(=O)N2CCCCC2c2cc(C(=O)Nc3cccc4c3CCCC4)no2)cc1 (configuration not stated) | 1 | 2 | 0 | 22 | -18 | -1
c1ccc(CNc2nc(NCCc3ccncc3)c3sccc3n2)cc1 | 99* | -31 | 93* | 99* | -14 | 91*
CCN(CC)S(=O)(=O)c1cccc(NC(=O)CNc2cccc(S(=O)(=O)N3CCOCC3)c2)c1 | -2 | -8 | 8 | 11 | -16 | 33*
COC(=O)CCC(=O)N(C)CC1CCCN(CCc2cccc(C(F)(F)F)c2)C1 (configuration not stated) | -11 | -25 | 0 | -2 | 5 | 44*
Cc1ccsc1C(=O)N1CCCC(C)(C(=O)NS(=O)(=O)C2CC2)C1 (configuration not stated) | -2 | 7 | 0 | -8 | 21 | -11
C[C@H](NC(=O)c1nc[nH]c1C(=O)NCc1ccc(CNC(=O)OC(C)(C)C)cc1)C(=O)OCc1ccccc1 | -1 | -21 | 12 | 9 | -5 | 45*
Cc1ccc(C)c(C(=O)OCC(=O)Nc2ccc(N3CCOCC3)cc2)c1 | 3 | 25* | 1 | -19 | 12 | -24
CC(C)(C)NCc1cc(Cl)ccc1OCc1ccccc1F | -8 | 1 | 15* | 3 | 16 | 3
CCOc1ccc(CN(C)CC(=O)Nc2cccc(S(=O)(=O)N(C)c3ccccc3)c2)cc1 | -6 | -4 | 18* | 0 | 7 | 9
COCCC1CCCCN1C(=O)c1cc(COc2ccc(-n3cncn3)cc2)on1 (configuration not stated) | 6 | -4 | 15 | 25* | -17 | 31*
CC1CCCCC1NC(=O)COC(=O)COc1ccccc1F (configuration not stated) | 1 | 5 | 0 | 2 | 1 | -7
Cc1ccc(S(=O)(=O)N(CC(=O)N/N=C/c2cccc(Cl)c2)c2cccc3cccnc23)cc1 | -3 | -5 | 0 | 24* | -10 | -3
O=C(NC1CCSc2ccccc21)c1cccc(OC(F)F)c1 (configuration not stated) | -9 | 5 | 2 | -23 | -8 | -10
O=C(Nc1ccc(-n2ccc(C(F)(F)F)n2)cc1)Nc1cccc(Cl)c1 | 4 | -19 | 15 | 30* | -25 | 45*
O=C(COC(=O)c1c[nH]c2ccccc12)NC1CCCCC1 | -4 | 4 | 1 | -19 | 6 | 0
O=C(NC12CC3CC(CC(C3)C1)C2)N1CCN(C(=O)c2ccco2)CC1 | -10 | 8 | 0 | -6 | 20 | -6
CCN(CCCC(=O)c1ccc(F)cc1)CCc1ccccc1 | -10 | -26 | 1 | 0 | 1 | 59*
CSc1cccc(NC(=O)C2CCCN(S(C)(=O)=O)C2)c1 (configuration not stated) | -2 | 1 | 0 | -10 | 17 | -10
Cc1nc(N2CCOCC2)nc2c1CCC2 | -6 | 13 | 0 | -5 | 6 | -6
SMILES | M1 ag | CHRM1 PAM | M1 ag parental | CHO-K1 Ca antag | M1 PAM parental | CHRM1 antagonist
O=C(Nc1nnc(S(=O)(=O)N2CCCCCC2)s1)c1ccccc1F | 0 | -16 | 4 | 1 | -10 | 31*
Cc1c(C(=O)NNC(=O)c2ccccc2O)oc2ccccc12 | -1 | 0 | 0 | 26* | -14 | -2
O=C(NCCc1ccccc1)C1CCN(S(=O)(=O)c2ccc(-n3cnnn3)cc2)CC1 | -3 | 4 | 1 | -4 | 18 | -8
Cc1ccc(F)cc1CNC(=O)c1cc(COc2ccc3ncccc3c2)on1 | 1 | -26 | 14 | 17 | -1 | 39*
COc1ccc(C(=O)NCc2ccncc2)cc1S(=O)(=O)NCc1ccc(Cl)cc1 | -5 | 8 | 0 | -4 | 7 | -8
CN(C)S(=O)(=O)c1ccc(C(=O)Nc2nc(-c3cc4ccccc4o3)cs2)cc1 | 1 | -12 | 4 | 10 | 2 | 24*
Cc1cc(Nc2cccc(C(=O)O)c2)n2ncnc2n1 | -1 | 6 | 0 | -9 | 21 | -9
C#CCN(C[C@H]1[C@H](OC(=O)NCc2ccccc2)[C@H](OC(=O)NCc2ccccc2)C[C@@H](C(=O)OC)[C@H]1C(=O)OC)S(=O)(=O)c1ccc(C)cc1 | 1 | 10 | 0 | 38* | -7 | -4
COC(=O)c1ccc(CN2CCC(CO)(CCOc3ccccc3)CC2)cc1 | 14 | -16 | 3 | -9 | 7 | 77*
COc1cccc(CC2(CO)CCCN(C/C=C/c3ccccc3OC)C2)c1 (configuration not stated) | -12 | -20 | 5 | 0 | 3 | 3
COc1cccc(CNC(=O)[C@@H]2CCCN2C(=O)[C@H]2CCCCN2)c1 | x | x | 0 | -6 | 2 | x
CC(=O)Nc1c(Nc2ccccc2)c2ccccc2oc1=O | -7 | 12 | 15* | 18 | 6 | -4
O=C(O)c1cccc2c1C(=O)c1ccc(-c3ccc(Cl)c(C(F)(F)F)c3)cc1S2(=O)=O | -2 | 8 | 0 | -4 | 1 | 0
CCCCCCN1C[C@H](n2cc(-c3ccc(F)cc3)nn2)[C@@H](O)C[C@@H]1c1ccc(Cl)cc1 | -4 | 5 | 1 | -12 | 10 | -10
COc1cc(/C=N/N=C2/NC(=O)C(Cc3ccccc3)S2)ccc1O (configuration not stated) | 1 | 7 | 24* | 5 | 18 | 1
CCn1c(SCC(=O)NCc2ccc(F)cc2)nc2c(c1=O)SC(C)C2 (configuration not stated) | 0 | 4 | 0 | 14 | -4 | 7
COCCN(Cc1nc2ccccc2c(=O)[nH]1)C(=O)COc1cccc(C(C)=O)c1 | -3 | 4 | 1 | -14 | 6 | -9
CCCN(CCC)CCCOC(=O)c1ccc(Cl)cc1Cl | -4 | -21 | 2 | -10 | 19 | 68*
